This passage reports composite z-score and z-score results from PubChem BioAssay.

The source made the active and inactive calls.

A short description of test [1]: compounds binding Alexa647 anti-His antibody – biochemical, small-molecule microarray, 635 nm fluorescence, artefact control for SMM control protein annotation, primary screen (AID 1128).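 Also: score merges feature fluorescence with signal-to-noise for each printed compound spot.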 The conditions noted are these: higher = more signal.
The subject of test [2] is Human papillomavirus type 1a E7 protein (residues 1-88). The test can be described thus: HPV1a E7 small-molecule binders, primary screen, biochemical, small-molecule microarray, residues 1-88, 635 nm (AID 1129). The conditions noted are these: small-molecule microarray binding, fluorescence 635 nm; higher = more signal.
Test [3] has as its target Focal adhesion kinase 1 (Homo sapiens) (UniProt Q05397). The test can be described thus: PTK2 protein binding on printed compound slides – biochemical, small-molecule microarray, 635/667 nm fluorescence, BSA, DTT, primary screen (AID 1130).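 Also: composite of spot emission at 667 nm and signal to noise over triplicate slides.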 The conditions noted are these: 635 nm fluorescence, higher = more signal.
In test [4] the test system is Fibrinogen (Alexa647-labelled). The test can be described thus: Alexa647-fibrinogen binding to printed small molecules – biochemical, small-molecule microarray, 635/667 nm fluorescence, artefact control for SMM control-protein annotation, profiling panel (AID 1131).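 Also: z-score merges 667 nm fluorescence with per-spot signal-to-noise over triplicate slides.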 The conditions noted are these: fibrinogen-A647 binding fluorescence, higher = more signal.
Test [5] has as its target Follistatin (Homo sapiens) (UniProt P19883). The test can be described thus: FST protein binding to printed compounds – biochemical, small-molecule microarray, 635/667 nm fluorescence, primary screen (AID 1132). The conditions noted are these: 635 nm fluorescence, higher = more signal.
Test [6] concerns the target Fibroblast growth factor 2 (Homo sapiens) (UniProt P09038). The experiment in a line: basic fibroblast growth factor binding to printed compounds – biochemical, small-molecule microarray, 635/667 nm fluorescence, primary screen (AID 1133). The conditions noted are these: FGF2, fluorescence 635/667, higher = more signal.
A short description of test [7]: JC-1 mitochondrial potential readout, lung cancer cells – cell-based, A549, JC-1 fluorescence, basal, 24 h, 100 nL, profiling panel (AID 1138).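 Also: A549 lung adenocarcinoma cells under basal conditions with no added stimulus; test concentration not given here.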 The conditions noted are these: higher = more signal.
For a further test, the system named is Lefty1. The experiment in a line: Lefty1 protein binding to printed compounds – biochemical, small-molecule microarray, 635/667 nm fluorescence, primary screen (AID 1139). The conditions noted are these: fluorescence 635/667, higher = more signal.
For test [8], the system named is wheat germ agglutinin (Triticum aestivum), Alexa647-labelled. The experiment in a line: Alexa647-WGA lectin binding to printed small molecules – biochemical, small-molecule microarray, 635/667 nm fluorescence, artefact control for SMM control-protein annotation, profiling panel (AID 1140).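 Also: score merges 667 nm feature emission with signal to noise over triplicate slides.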 The conditions noted are these: WGA-A647 binding, 635 nm fluorescence, higher = more signal.

Test [9] addresses Luciferin 4-monooxygenase (Photinus pyralis) (UniProt P08659). The test can be described thus: inhibition of purified Photinus pyralis luciferase – biochemical, luminescence, purified enzyme, 2006 set, primary screen (AID 1141).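 Also: cell-free assay with purified firefly luciferase at 100 ng per well in PBS; test concentration not given here.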 The settings on record: purified firefly luciferase, SteadyGlo luminescence, 30 min; higher = more signal, called active from +8 up or from −8 down.

Sequence of Focal adhesion kinase 1 (Homo sapiens) (Q05397 whole entry, looked up): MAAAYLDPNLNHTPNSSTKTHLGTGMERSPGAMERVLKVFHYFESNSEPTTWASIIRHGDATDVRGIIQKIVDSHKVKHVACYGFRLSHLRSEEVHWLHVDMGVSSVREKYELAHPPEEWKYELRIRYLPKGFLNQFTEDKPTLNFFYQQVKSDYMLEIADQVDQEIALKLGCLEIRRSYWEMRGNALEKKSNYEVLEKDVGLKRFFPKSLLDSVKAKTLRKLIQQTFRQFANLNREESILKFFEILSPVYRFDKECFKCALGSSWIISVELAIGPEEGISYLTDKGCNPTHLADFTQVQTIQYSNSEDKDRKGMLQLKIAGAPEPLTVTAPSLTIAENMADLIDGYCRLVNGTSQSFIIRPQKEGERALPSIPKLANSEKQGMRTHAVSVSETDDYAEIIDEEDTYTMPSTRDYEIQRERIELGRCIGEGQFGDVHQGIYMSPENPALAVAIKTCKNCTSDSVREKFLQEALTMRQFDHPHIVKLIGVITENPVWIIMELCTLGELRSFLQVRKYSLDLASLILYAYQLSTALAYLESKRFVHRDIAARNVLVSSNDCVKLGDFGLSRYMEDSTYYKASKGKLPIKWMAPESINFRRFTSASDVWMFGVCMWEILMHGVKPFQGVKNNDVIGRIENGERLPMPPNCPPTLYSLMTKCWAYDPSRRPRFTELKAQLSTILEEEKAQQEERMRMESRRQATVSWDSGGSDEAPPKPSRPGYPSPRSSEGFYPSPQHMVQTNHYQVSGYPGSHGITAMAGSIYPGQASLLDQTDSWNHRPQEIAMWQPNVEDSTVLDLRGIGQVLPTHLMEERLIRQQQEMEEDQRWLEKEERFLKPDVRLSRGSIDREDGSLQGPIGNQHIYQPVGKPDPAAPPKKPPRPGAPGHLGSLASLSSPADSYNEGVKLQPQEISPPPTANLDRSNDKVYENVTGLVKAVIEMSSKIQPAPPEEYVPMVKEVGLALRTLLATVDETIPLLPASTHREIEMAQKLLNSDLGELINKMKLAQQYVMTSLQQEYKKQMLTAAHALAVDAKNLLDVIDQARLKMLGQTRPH
Sequence of Luciferin 4-monooxygenase (Photinus pyralis) (P08659 whole entry, looked up): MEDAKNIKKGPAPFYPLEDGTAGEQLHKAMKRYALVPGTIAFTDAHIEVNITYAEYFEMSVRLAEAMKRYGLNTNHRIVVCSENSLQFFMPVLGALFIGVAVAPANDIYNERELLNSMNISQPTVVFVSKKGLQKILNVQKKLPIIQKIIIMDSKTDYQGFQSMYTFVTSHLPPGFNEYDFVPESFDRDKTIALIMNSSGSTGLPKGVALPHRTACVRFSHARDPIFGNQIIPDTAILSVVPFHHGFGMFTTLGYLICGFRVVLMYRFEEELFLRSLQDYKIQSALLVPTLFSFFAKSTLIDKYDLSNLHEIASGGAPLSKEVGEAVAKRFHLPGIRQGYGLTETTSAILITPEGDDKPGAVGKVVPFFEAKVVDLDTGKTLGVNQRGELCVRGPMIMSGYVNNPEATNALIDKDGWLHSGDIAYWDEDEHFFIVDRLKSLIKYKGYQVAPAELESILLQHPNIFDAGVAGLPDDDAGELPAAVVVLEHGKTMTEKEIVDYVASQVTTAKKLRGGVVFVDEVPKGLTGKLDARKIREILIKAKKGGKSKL
Sequence of Follistatin (Homo sapiens) (P19883 whole entry, looked up): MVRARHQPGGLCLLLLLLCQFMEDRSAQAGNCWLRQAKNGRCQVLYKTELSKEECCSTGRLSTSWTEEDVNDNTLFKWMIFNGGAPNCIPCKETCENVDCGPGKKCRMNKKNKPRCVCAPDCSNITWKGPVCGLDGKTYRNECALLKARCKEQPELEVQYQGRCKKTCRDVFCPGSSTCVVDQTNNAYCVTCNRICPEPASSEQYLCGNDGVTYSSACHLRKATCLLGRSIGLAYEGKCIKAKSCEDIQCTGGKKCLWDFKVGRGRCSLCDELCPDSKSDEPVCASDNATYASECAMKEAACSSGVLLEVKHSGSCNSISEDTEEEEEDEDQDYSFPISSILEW
Sequence of Fibroblast growth factor 2 (Homo sapiens) (P09038 whole entry, looked up): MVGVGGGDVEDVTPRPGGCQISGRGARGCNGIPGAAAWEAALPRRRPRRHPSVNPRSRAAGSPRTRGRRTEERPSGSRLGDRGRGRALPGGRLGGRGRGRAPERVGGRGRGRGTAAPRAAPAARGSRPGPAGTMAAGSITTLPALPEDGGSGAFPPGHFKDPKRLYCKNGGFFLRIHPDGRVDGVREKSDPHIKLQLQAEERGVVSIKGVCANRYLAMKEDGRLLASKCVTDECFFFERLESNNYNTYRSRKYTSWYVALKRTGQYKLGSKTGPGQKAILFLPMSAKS

For the compound `C=CC1c2cc(O)c(OC)cc2CCN1Cc1cccc(OC(F)(F)F)c1` (stereo not given), the composite z-score in test [1] is 1.33; in test [2], 0.167; in test [3], 0.408; in test [4] it was -0.36; in test [5] it was -0.0223; in test [6], -0.43. Also, the composite z-score in the test on Lefty1 was -0.145; in test [8], 1.01. For the same compound, the values for the z-score in [7] and in test [9] were -1.03 and 0.454 (inactive), respectively.
With `O=C(NC1CC1)[C@@H]1c2ccccc2C(=O)N(Cc2cc(F)cc(C(F)(F)F)c2)[C@H]1c1ccc(CO)cc1`, the composite z-score was 1.23 in test [1]; -0.454 in [2]; 0.315 in test [3]; -0.399 in test [4]; 0.542 in test [5]; -0.258 in [6]. In addition, the composite z-score with Lefty1 was -0.396; in [8] it was 0.569. Further, the z-score in test [7] was 0.739; in [9], -0.124 (inactive).
For `O=C(O)[C@H](Cc1ccccc1)n1cc(-c2ccccc2)nn1`, the composite z-score in test [1] came to 0.347; in [2] it was 0.6; in [3], 0.218; in [4], 0.368; in test [5], 0.571; in test [6], 0.607. Moreover, the composite z-score in the test with Lefty1 came to 0.206; in [8], 0.651. Further, the z-score is -0.469 in test [7] and 0.899 (inactive) in test [9].
Take `COC(=O)C[C@H]1O[C@@H](CCc2ccccc2)[C@@H](C)[C@@H]1[Si](C)(C)c1ccc(OC)cc1`: the composite z-score was -0.608 in [1]; -1.35 in test [2]; 0.217 in test [3]; -0.755 in test [4]; 0.0222 in [5]; -0.187 in test [6]. The figures for the composite z-score (in the test on Lefty1; in [8]) were -0.105 and -0.359, respectively. Besides, the z-score in [7] is 1.57; in test [9], 0.301 (inactive).
For the compound `COc1ccc(C(O)C2C=CC3C(=O)N(C)C(=O)C3N2N(c2ccccc2)c2ccccc2)c2ccccc12` (stereo not given), the composite z-score in [1] is 2.54; in test [2], -0.172; in [3], -0.278; in test [4], 0.384; in test [5], 1.41; in test [6], 0.392. The values for the composite z-score (in the test with Lefty1; in test [8]) were 1.09 and 1.07, respectively. The z-score in test [7] is 0.419; in [9], -0.091 (inactive).
Regarding `[N-]=[N+]=Nc1ccccc1[C@H]1OC(c2ccc(OCCCO)cc2)=N[C@@]1(CCS(=O)(=O)c1ccccc1)C(=O)NCc1ccccc1`, the composite z-score was found to be 1.18 in test [1]; 1.24 in test [2]; 0.341 in [3]; 1.04 in test [4]; 1.34 in test [5]; 0.694 in test [6]. Also, the composite z-score in the test on Lefty1 amounted to 0.152; in [8] it was 0.697. Besides, the z-score in [7] was 0.727; in test [9], -7.61 (inactive).
For the compound `O=C(O)C1N=C(c2ccc(OCCCO)cc2)N(c2ccccc2)O1` (stereo not given), the composite z-score in test [1] is 1.73; in test [2] it was 1.1; in test [3], 0.817; in [4], 0.953; in test [5], 1.3; in test [6], 1.18. Besides, the composite z-score was 0.369 in the test with Lefty1 and 0.207 in [8]. In addition, the z-score in test [7] is 0.0657; in test [9] it was -7.84 (inactive).
Consider `COc1ccc([Si](C)(C)[C@H]2[C@H](CCO)O[C@@]3(C(=O)N(Cc4ccccc4)c4ccc(N5CCCCC5=O)cc43)[C@@H]2C)cc1`, for which the composite z-score in test [1] came out at 1.49; in [2], 0.435; in [3], 0.208; in [4], 0.94; in test [5], 1.28; in test [6], 1.28. Moreover, the composite z-score worked out at 0.628 in the test with Lefty1 and 0.768 in test [8]. Moreover, the values for the z-score in test [7] and in test [9] were 2.23 and -1.08 (inactive), respectively.
For `CC[C@@H]1C=C(C(=O)O)[C@H](c2cccc3ccccc23)N1S(=O)(=O)c1ccc(C)cc1`, the composite z-score came to 1.18 in test [1]; 1.11 in test [2]; 1.39 in test [3]; 0.159 in test [4]; 0.414 in test [5]; 0.108 in test [6]. Further, the composite z-score with Lefty1 is -0.103; in test [8], 0.302. The values for the z-score in test [7] and in [9] were -0.345 and 1.46 (inactive), respectively.
In the case of `COCCOC(=O)N1C(=O)[C@@]2(c3ccccc31)[C@H](C(=O)N1CCc3cc(OC)c(OC)cc3C1)[C@H]1C(=O)O[C@H](c3ccccc3)[C@H](c3ccccc3)N1[C@@H]2c1ccc(O)cc1`, the composite z-score was 2.07 in [1]; 1.18 in test [2]; 0.381 in test [3]; 0.864 in test [4]; 1.09 in test [5]; 1.26 in test [6]. The composite z-score came out at 0.788 in the test with Lefty1 and 0.74 in test [8]. The z-score in [7] was 0.674; in test [9] it was -5.57 (inactive).
`COc1ccc(C(=O)Nc2cccc(CN3C(=O)[C@]4(O[C@H](CCn5cc(CCO)nn5)[C@@H]([Si](C)(C)c5ccc(OC)cc5)[C@@H]4C)c4ccccc43)c2)cc1`: the composite z-score was -0.0471 in test [1]; 1.09 in test [2]; 0.258 in [3]; 0.757 in test [4]; 1.29 in test [5]; 0.188 in [6]. Moreover, the composite z-score in the test with Lefty1 stood at 0.834; in [8], 0.351. Further, the z-score in [7] is -1.11; in test [9], -0.1 (inactive).
Take `O=C1O[C@H](c2ccccc2)[C@H](c2ccccc2)N2[C@H]1[C@@H](C(=O)N1CCN(c3ncccn3)CC1)[C@]1(C(=O)Nc3ccc(C#CC4=CCCCC4)cc31)[C@H]2c1ccccc1OCCO`: the composite z-score in test [1] is 1.5; in [2], 1.18; in [3], 0.543; in test [4] it was 0.916; in test [5], 1.34; in test [6], 1.3. The composite z-score with Lefty1 is 1.16; in test [8], 1.07. For the same compound, the results for the z-score in test [7] and in test [9] were -1.01 and -0.662 (inactive), respectively.
`CCCC[C@@H]1C[C@H]1[C@@H](NC(=O)c1cccnc1)c1ccc(Cl)cc1`: the composite z-score was -1.38 in [1]; -2.87 in test [2]; -0.518 in [3]; -2.97 in test [4]; -2.16 in [5]; -2.46 in test [6]. Further, the values for the composite z-score (with Lefty1; in test [8]) were -2.59 and -1.72, respectively. In addition, the z-score was 0.66 in [7] and 0.928 (inactive) in test [9].
As for `C#CCNCc1ccccc1`, the composite z-score in test [1] was 0.3; in [2], 0.736; in [3], -0.101; in test [4], -0.395; in test [5] it was 0.065; in [6], 0.166. Moreover, the composite z-score in the test with Lefty1 is 0.0644; in test [8] it was -0.219. Moreover, the values for the z-score in [7] and in test [9] were 0.588 and -0.352 (inactive), respectively.
As for `CCCCCCc1nc(-c2ccc(-c3ccc(Cl)c(Cl)c3)o2)cc2c1[Si](C(C)C)(C(C)C)O[C@H]2c1ccccc1`, the composite z-score was -0.403 in [1]; -0.73 in test [2]; -0.132 in test [3]; -1.34 in test [4]; -0.348 in [5]; -0.434 in [6]. The composite z-score was 0.0259 in the test with Lefty1 and 1.04 in test [8]. Besides, the z-score in test [7] is -0.859; in test [9] it was 0.712 (inactive).
For `NC(=O)N1C(=O)C2C(C1=O)C1C=C(CCCO)C2C(C2CC2)N1Cc1cc2c(cc1Br)OCO2` (stereo not given), the composite z-score in test [1] was 1.06; in [2], -1.06; in test [3], 0.164; in test [4], 0.928; in test [5] it was 0.246; in test [6] it was -0.407. In addition, the figures for the composite z-score (with Lefty1; in test [8]) were 0.969 and 0.847, respectively. For the same compound, the z-score is 0.158 in [7] and -1.13 (inactive) in [9].
